An excerpt weighted towards active compounds, which were near 5.7% of everything screened.
ssDAF-12 act = S. stercoralis DAF-12 nuclear receptor activators, primary screen, cell-based, luminescence, HEK293, GRIP1 co-expression, lit1-tk-luc | Nuclear hormone receptor DAF-12 (Strongyloides stercoralis) | HEK293 ssDAF-12/GRIP1 lit1-tk-luc reporter; % of 3 µM dafachronic acid response | activation, % at 6.8 µM | 1% of 370,000 active | AID 652126, 2013;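 active means activation above the mean over all tested compounds plus 3 SD, cut at about 0.9% in these data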
DAX1 inh-1 = DAX1 (NR0B1) inhibitors on StAR promoter, primary screen, cell-based, luminescence, SF-1 (NR5A1), full-length DAX-1; HEK293T StAR-luciferase reporter, SF-1/DAX-1 repression relief; inhibition, % at 6.8 µM; 1.1% of 370,000 active; AID 652010, 2013;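 active means inhibition above the mean over all tested compounds plus 3 SD, cut at about 3.6% in these data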;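 further: higher inhibition means more luminescence from relief of DAX-1 repression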
hcDAF12 agonist = H. contortus DAF-12 nuclear receptor activators, primary screen, cell-based, luminescence, HEK293, lit1-tk-luc reporter; activation, % at 6.8 µM; 1.4% of 370,000 active; AID 652067, 2013; HEK293 hcDAF-12 lit1-tk-luc reporter; 0% DMSO, 100% Δ7-dafachronic acid;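 active means activation above the mean of all tested compounds plus 3 SD, cut at about 5.5% in these data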
DAX1 inh-2 = DAX1 (NR0B1) inhibitors, primary screen, cell-based, HEK293, Gal4-DAX1, luciferase luminescence; 0.99% of 340,000 active; HEK293 Gal4-DAX1 luciferase reporter; inhibition, % at 6.75 µM;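 active means inhibition above the mean over all tested compounds plus 3 SD, cut at about 4.2% in these data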;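 further: inhibition shows as a rise in luminescence from relieved DAX1 repression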
AHR act = AHR activators, primary screen, cell-based, luminescence, luciferase reporter, human; Aryl hydrocarbon receptor (Homo sapiens), P35869; AHR-responsive luciferase reporter cells; activation, % at 5 µM; 2.5% of 320,000 active; in the data active means activation above about 47%
hgDAF12 agonist = H. glycines DAF-12 receptor agonists, primary screen, cell-based, luminescence, HEK293, GAL4 fusion, UAS-luciferase; Nuclear hormone receptor DAF-12 (Heterodera glycines), GAL4 fusion; HEK293 GAL4-hgDAF12 UAS-luciferase reporter, agonist luminescence; normalized to butyrate control; activation, % at 6.8 µM; 1.8% of 370,000 active;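 active means activation above a cutoff set at the mean of all screened compounds plus 3 SD, cut at about 10% in these data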
DAX1 inh confirm = DAX1 (NR0B1) inhibitors relieving SF-1 repression, confirmation, cell-based, luminescence, HEK293T, full-length DAX-1, SF-1 activated StAR promoter; 87% of 2,400 active; inhibition, % at 6.8 µM; shares compounds with DAX1 inh-1; HEK293T StAR-promoter luciferase reporter, SF-1/DAX-1 repression; AID 652134, 2013;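 active means inhibition above the average of every tested compound plus 3 SD, cut at about 3.8% in these data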
Target sequence (P51843 whole entry, looked up): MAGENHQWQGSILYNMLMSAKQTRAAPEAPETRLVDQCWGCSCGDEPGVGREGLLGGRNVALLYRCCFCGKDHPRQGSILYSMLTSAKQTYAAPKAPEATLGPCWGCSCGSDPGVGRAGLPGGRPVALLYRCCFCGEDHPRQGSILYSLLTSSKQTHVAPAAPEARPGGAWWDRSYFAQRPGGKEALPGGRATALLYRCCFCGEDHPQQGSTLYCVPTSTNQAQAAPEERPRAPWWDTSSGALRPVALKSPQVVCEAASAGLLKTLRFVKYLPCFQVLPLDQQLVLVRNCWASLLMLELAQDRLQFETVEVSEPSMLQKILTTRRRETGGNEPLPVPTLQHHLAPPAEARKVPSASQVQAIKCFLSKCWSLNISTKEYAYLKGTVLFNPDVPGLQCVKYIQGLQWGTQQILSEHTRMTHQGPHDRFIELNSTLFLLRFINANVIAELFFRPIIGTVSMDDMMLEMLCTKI
SF1 AF2mut Luc = StAR reporter signal changes without DAX1, counter-screen for DAX1 inhibitor project, cell-based, luminescence, AF-2 mutant SF-1, transactivation; shares compounds with DAX1 inh-1; HEK293 StAR-luciferase, SF-1 AF2 mutant; inhibition, % at 6.8 µM; 78% of 2,400 active; AID 652136, 2013;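 active means inhibition above the mean of all tested compounds plus 3 SD, cut at about 3% in these data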
Hits are given with their value; 0 = inactive; - = no result shown.

SMILES | ssDAF-12 act | DAX1 inh-1 | hcDAF12 agonist | DAX1 inh-2 | AHR act | hgDAF12 agonist | DAX1 inh confirm | SF1 AF2mut Luc
COC(=O)CSc1nnc(NC(=O)c2ccc3c(c2)OCO3)s1 | 0 | 4.7 | 0 | 0 | 0 | 0 | 8.7 | 3.5
CC(C(=O)N1CCCC1)c1ccc([N+](=O)[O-])cc1 (configuration not stated) | 0 | 0 | 0 | 0 | 0 | 0 | - | -
O=C(CCNC(=O)c1ccc(Cl)cc1)NCCC1=CCCCC1 | 0 | 5.4 | 0 | 0 | 0 | 0 | 5.8 | 5.8
COc1ccc(C(=O)NCCC2=CCCCC2)cc1 | 1.2 | 5.5 | 5.6 | 0 | 0 | 0 | 10 | 0
COC(=O)/C=C1\SC(=NC(=O)c2ccc(C)cc2)NC1=O | 0 | 0 | 0 | 0 | 0 | 0 | - | -
Cc1ccc(C(=O)CN2C(=O)NC3(CCCCCC3)C2=O)c(C)c1 | 0 | 5.5 | 0 | 0 | 0 | 0 | 4.2 | 3.8
CC(=O)c1ccc(OCc2cc(C(=O)N(C)Cc3ccon3)no2)cc1 | 0 | 0 | 0 | 0 | - | 0 | - | -
O=C(CN1CCN(CCN2C(=O)c3cccc4cccc(c34)C2=O)CC1)c1ccc(F)cc1 | 0 | 0 | 0 | 0 | 0 | 0 | - | -
O=C(c1ccncc1)N(c1ccc(N2CCOCC2)cc1)C(c1ccccc1)c1nc2ccccc2[nH]1 (configuration not stated) | 0 | 5.3 | 6.2 | - | - | 13 | 7.7 | 4.9
Cc1ccnc2nc(C(=O)Nc3ccc4c(c3)OCO4)nn12 | 0 | 4.6 | 0 | 0 | 0 | 0 | 8.9 | 5.2
O=C(Nc1ccc(Cl)cc1)N1CCC(c2ccccc2)C1 (configuration not stated) | 0 | 5.6 | 0 | 6.8 | 0 | 12 | 12 | 6.6
CCOC(=O)C(C)Oc1ncnc2cccc(F)c12 (configuration not stated) | 0 | 0 | 0 | 0 | 0 | 0 | - | -
COC(=O)CSc1nc2cc(C)ccc2cc1C#N | 1.2 | 5.0 | 0 | 4.4 | 0 | 12 | 18 | 9.3
Clc1ccc(-c2nnc3n2CCCC3)cc1Cl | 0 | 0 | 0 | 0 | 0 | 0 | - | -
COc1cc(OC)cc(OCC(O)Cn2cnc3cc(C)c(C)cc32)c1 (configuration not stated) | 0 | 0 | 0 | 0 | 0 | 0 | - | -
O=C(CCS(=O)(=O)c1ccccc1)N1CCN(c2ccccc2F)CC1 | 0 | 7.0 | 0 | 0 | 0 | 13 | 7.6 | 3.1
O=C(CN1CCC(NC(=O)Nc2ccc3c(c2)OCO3)CC1)Nc1ccc2c(c1)OCCO2 | 0 | 0 | 0 | - | - | 0 | - | -
Cn1cnc2cc(NC(=O)c3cccs3)ccc21 | 0 | 4.6 | 0 | 5.7 | 0 | 0 | 3.8 | 3.7
CCC(=O)Nc1sc(C(=O)Nc2ccccc2F)c(C)c1C(=O)OC | 0 | 5.9 | 0 | 0 | 0 | 13 | 13 | 6.3
O=S1(=O)CC(N2CCN(CC3CC3)CC2)CN1Cc1ccc(F)cc1 (configuration not stated) | 0 | 5.9 | 0 | - | - | 0 | 0 | 0
CC(C)(/C=N/O)/[N+]([O-])=C/c1ccccc1 | 0 | 0 | 0 | - | 0 | 0 | - | -
COCC(=O)N/N=C\c1ccccc1OC/C=C/c1ccccc1 | 0 | 8.1 | 0 | 0 | 0 | 11 | 0 | 4.8
O=C(Nc1ccc2c(c1)OCCO2)C(CCc1ccccc1)N1CCN(c2ccc(F)cc2)CC1 (configuration not stated) | 0 | 0 | 0 | - | - | 0 | - | -
Nc1c(C(=O)CSc2nnc(N3CCOCC3)n2-c2cccc(F)c2)c(=O)[nH]c(=O)n1C1CC1 | 0 | 0 | 0 | 0 | 0 | 0 | - | -
CCCCNc1ccc2c(c1)OC[C@H](C)NS2(=O)=O | 0 | 0 | 0 | - | - | 0 | - | -
SMILES | ssDAF-12 act | DAX1 inh-1 | hcDAF12 agonist | DAX1 inh-2 | AHR act | hgDAF12 agonist | DAX1 inh confirm | SF1 AF2mut Luc
CC(C)(C)c1ccc(NC(=O)COC(=O)C2CCCC2)cc1 | 0 | 0 | 0 | 0 | 0 | 0 | - | -
C/C(=N\NC(=O)c1ccccc1O)c1ccc(NC(=O)Cc2ccccc2)cc1 | 0 | 7.2 | 0 | 0 | 52 | 0 | 6.3 | 3.6
COc1ccc(S(=O)(=O)Nc2ccc3c(c2)C(=O)N([C@@H](C)CO)C[C@H](C)[C@H](CN(C)CC2CC2)O3)cc1 | 0 | 0 | 0 | 0 | 0 | 0 | - | -
Cc1cccc(NC(=S)NCC(c2cccnc2)N2CCOCC2)c1 (configuration not stated) | 0 | 0 | 0 | 0 | 0 | 0 | - | -
CCOC(=O)c1[nH]c(C)c(C(=O)NCCC2=CCCCC2)c1C | 0 | 0 | 0 | 0 | 0 | 0 | - | -
CC(C)NC(=O)c1ccc(CONC(=O)OCc2ccccc2)cc1 | 0 | 0 | 0 | 0 | - | 0 | - | -
CC(C)C[C@@H]1Cc2[nH]c(=S)[nH]c(=O)c2[C@H](C)O1 | 0 | 5.8 | 0 | - | - | 0 | 0 | 0
COC(=O)Nc1nc2ccc(C(=O)c3cccs3)cc2[nH]1 | 0 | 8.7 | 0 | 0 | 0 | 0 | 49 | 0
CC(=O)c1sc(NC(=O)c2ccc3c(c2)OCO3)nc1C | 0 | 9.4 | 0 | 0 | 0 | 12 | 9.5 | 6.5
Cc1ccc(-c2c(C)sc(=NC(=O)c3ccco3)n2C)cc1 | 0 | 5.2 | 0 | 0 | 0 | 0 | 6.8 | 3.0
COc1ccc(/C(C)=N/Nc2nccnc2Cl)cc1 | 0 | 5.6 | 0 | 0 | 0 | 0 | 4.2 | 0
CCOn1c(=O)c(-c2ccccc2)[n+]([O-])c2ccccc21 | 0 | 0 | 0 | 0 | 0 | 0 | - | -
CC(=O)c1cccc(-c2ccnc3c2CC(C(=O)NCc2ccccc2)O3)c1 (configuration not stated) | 0 | 4.8 | 0 | - | - | 0 | 12 | 0
O=C(NCCC1=CCCCC1)c1ccc(F)cc1 | 0 | 6.4 | 0 | 0 | 0 | 11 | 18 | 6.3
CC(=O)C1=C(O)C(=O)N(c2ccc(Br)cn2)C1c1cccc([N+](=O)[O-])c1 (configuration not stated) | 0 | 0 | 0 | 0 | 0 | 0 | - | -
Cn1nc(-c2ccc(Cl)cc2)c2cc(C(=O)N3CCN(C(=O)c4ccco4)CC3)sc21 | 0 | 0 | 0 | 0 | 0 | 0 | - | -
CC(=O)N(C)c1ccc(N=Nc2ccc3ncccc3c2)cc1 | 0 | 5.5 | 5.7 | 0 | - | 12 | 10 | 3.7

Assay outcomes: PubChem, The Scripps Research Institute Molecular Screening Center
